Test results taken from the OligoGym collection.

These sequences were tested against GABRA1 (assay: pooled miR-30 sensor sort-seq; sequence = guide strand). Conditions: shRNA.
Also: reference of the scale not given here.

| Sequence | sensor-assay potency score (higher = more potent) |
| --- | --- |
| TACATCTATTGTATATTCCATA | -0.691 |
| TTAGACGTGATCCATCTTCTGC | -0.591 |
| TAGCTTGTGAAATTTAGGCAGG | -0.747 |
| TACAATGAGCAACTGCACCTTT | 0.167 |
| TCTTCTGCTACAACCACTGAGC | -0.0993 |
| TTTTCTTGTATCTTTGAACCAT | 0.355 |
| TACTGTGGCAAACTCAATCAGA | -0.32 |
| TATATCATTGGATAGCAGCTTT | -0.213 |
| TCTGCTACAACCACTGAGCGTG | -0.543 |
| TATATATCTACAAATGACCTAG | 0.243 |
| TTAACAACATTCCAACAGCTAA | -1.39 |
| TTAAATATCTGTTAAACTCTAT | -0.0161 |

The sequences below were run against GABRB2 in the same assay as above. Conditions: shRNA.

| Sequence | sensor-assay potency score (higher = more potent) |
| --- | --- |
| TAATCTACAATAGAGAACTGTG | -0.184 |
| TTATCGTTCAGGAAATAGGTAT | -0.408 |
| TATTACATTATAGGACAGCCTC | -0.766 |
| TTGTTGAAAGTACATTGTCAAG | -1.79 |
| TGAAAGTACATTGTCAAGGTAT | 0.245 |
| TTCAGGAGTCTATCCACCGTCT | 0.156 |
| TTTCTCTTAAGCTTAAAGCTGA | -0.0649 |
| TTACATTATAGGACAGCCTCTT | -0.0422 |
| TATCTCTCCAGGCTTGTTGAAA | -1.12 |
| TCAGAAACCATATCGATGCTGG | 0.313 |
| TCTGAGTCCATAAAGGACGGTG | -0.531 |
| TTTGTAATCTACAATAGAGAAC | -1.05 |
| TGAAGCATCGTAATTAATCCAG | -0.467 |
| TTAATCCAGAAGGAGACCCAGG | -0.469 |
| TAGGCTAGCATTGTGCTTCTGG | 0.754 |
| TTTCAGGAGTCTATCCACCGTC | -0.228 |
| TTAACCAGCGACATATTACTAG | -0.576 |
| TCATAGGCTAGCATTGTGCTTC | -0.299 |
| TCTACAATAGAGAACTGTGGAA | -0.939 |
| TTAAAGCTGAGGGATAACCTGG | -0.689 |
| TACATTATAGGACAGCCTCTTA | -0.982 |
| TTGCGCCACATGTCGTTCCAGA | -0.912 |

What follows are sequences tested against GABRP in the same assay as above. Conditions: shRNA.

| Sequence | sensor-assay potency score (higher = more potent) |
| --- | --- |
| TTACATCATTATCTTGTCCTGT | 0.386 |
| TTTCATTGTCAAGTCACTGTAG | 0.714 |
| TAGTGTAATTTCCTGTCTCCTG | -0.339 |
| AACTTGAACTTGTCGCTGGTTT | -0.459 |
| TAGTGATCAACATTACTGGGGT | 0.2 |
| TATGGTGGCTGTGTAGTCCATG | -0.102 |
